Source: PubChem BioAssay
Only some compounds are listed: those with a hit (about 1.5% of all), similar ones and a draw of the others.
AID504770: growth inhibitors of E. coli YBA685 in a screen for V. cholerae RctB (chromosome II replication) inhibitors. E. coli YBA685 rctB-dependent plasmid, OD600 growth, 3 h; hits give low values. z-score (test concentration not listed). 0.27% of 130,000 active; in the data active means z-score below about -2, passing the limit was not always enough
Polio RdRp inh: poliovirus RNA polymerase inhibition; 0.66% of 150,000 active; P03300; % elongation, % (compound at 16.7 µg/mL); poliovirus polymerase elongation, fluorescence polarization; hits give low values; in the data active means % elongation below about 90%
Target sequence (P03300 1749-2209 limits assumed): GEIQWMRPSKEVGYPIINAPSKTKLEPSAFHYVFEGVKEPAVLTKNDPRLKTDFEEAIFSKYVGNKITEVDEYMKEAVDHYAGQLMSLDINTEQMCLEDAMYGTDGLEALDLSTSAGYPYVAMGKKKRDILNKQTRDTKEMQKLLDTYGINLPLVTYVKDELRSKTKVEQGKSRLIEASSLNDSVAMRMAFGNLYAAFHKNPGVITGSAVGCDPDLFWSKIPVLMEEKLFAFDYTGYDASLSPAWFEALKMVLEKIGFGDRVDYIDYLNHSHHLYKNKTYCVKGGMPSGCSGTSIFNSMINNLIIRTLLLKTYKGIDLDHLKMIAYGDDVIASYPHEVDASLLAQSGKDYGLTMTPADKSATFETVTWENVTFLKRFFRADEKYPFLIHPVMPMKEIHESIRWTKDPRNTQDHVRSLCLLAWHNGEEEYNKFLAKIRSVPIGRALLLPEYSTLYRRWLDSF
MenB inh: Mtb MenB enzyme inhibition; MenB enzyme assay, absorbance read-out; inhibition, % (concentration not given with the values); 0.43% of 100,000 active; in the data active means inhibition above about 21%, passing the limit was not always enough
Mtb MbtI inh: inhibitors of Mycobacterium tuberculosis siderophore enzyme MbtI; inhibition, % (no concentration beside the values); P9WFX0; 0.89% of 100,000 active; AID 493033; purified MbtI enzyme, fluorescence intensity read-out; in the data active means inhibition mostly above about 56%, no sharp cut-off; inactive means mostly below about 77%
* = called active by the depositor; ! = repeats disagree.

How did CN1CSC2=C(C#N)C(c3ccccc3)CC(=O)N2C1 (stereo not given) do in these assays?
AID504770: -0.25; Polio RdRp inh: 94; MenB inh: -17; Mtb MbtI inh: 86*

Results for CCOC(=O)CCc1c(C)nc2ncnn2c1C ?
AID504770: 2; Mtb MbtI inh: -1

What do the screens show for `NC(=O)n1c(CCC(=O)O)nc2sc3c(c2c1=O)CCC3`?
AID504770: 0; Polio RdRp inh: 85*; MenB inh: -28; Mtb MbtI inh: 21

How did Cc1cc(C)nc(SCCSc2nc(C)cc(C)n2)n1 do in these assays?
AID504770: 0.25; Polio RdRp inh: 100; MenB inh: 34*; Mtb MbtI inh: -11

How did Cc1ccc(N=c2scc3n2CCC3)cc1 do in these assays?
AID504770: -1; Mtb MbtI inh: -3

How did O=C(NC(Cc1ccccc1)C(=O)OCc1ccccc1)c1cccs1 (stereo not given) do in these assays?
AID504770: -0.2; Polio RdRp inh: 104; Mtb MbtI inh: -5

What do the screens show for `Cc1nn(-c2ccccc2)c2c1-c1onc(C(=O)NCc3ccco3)c1CC2`?
AID504770: -0.45; Polio RdRp inh: 102; MenB inh: -10; Mtb MbtI inh: 1

Results for CCc1ccccc1OCC(=O)O ?
AID504770: -0.05; Polio RdRp inh: 100; Mtb MbtI inh: -16

Results for CC(C)Cn1cc(NC(=O)NCc2ccccc2)c2ccccc2c1=O ?
Polio RdRp inh: 12*

What do the screens show for `CCNC(=O)CSc1nnc(-c2cc(OC)c(OC)c(OC)c2)o1`?
AID504770: -6.1*; Polio RdRp inh: 105; MenB inh: 0; Mtb MbtI inh: 0

How did Cc1ccc(C)c(NC(=O)CN(C)C(=O)COc2ccccc2C#N)c1 do in these assays?
AID504770: -3.5*; Polio RdRp inh: 103; MenB inh: -7; Mtb MbtI inh: -3

How did Cn1c(=O)[nH]c2nncnc2c1=O do in these assays?
AID504770: -1.7; Polio RdRp inh: 43*; MenB inh: -152; Mtb MbtI inh: 6

What do the screens show for `CCN1C(=O)CC(OC(C)=O)C1=O` (stereo not given)?
AID504770: 0.2; Polio RdRp inh: 103; MenB inh: -17; Mtb MbtI inh: 66*

What do the screens show for `N#CSc1ccc2nc(N)sc2c1`?
AID504770: -1.4; Polio RdRp inh: 94; MenB inh: 1; Mtb MbtI inh: 53*

How did [O-][n+]1onc(-c2ccccc2)c1-c1ccccc1 do in these assays?
AID504770: 0.25; Polio RdRp inh: 103; MenB inh: -33; Mtb MbtI inh: -15

What do the screens show for `COc1ccc2cc([C@H](C)C(=O)O)ccc2c1`?
AID504770: 0.85; Polio RdRp inh: 99; MenB inh: -7; Mtb MbtI inh: -1

What do the screens show for `COc1ccc(C(=O)CSC#N)cc1OC`?
AID504770: -0.6; Polio RdRp inh: 97; MenB inh: 32*

What do the screens show for `C[C@H]1c2cccc(O)c2C(O)=C2C(=O)C3(O)C(O)=C(C(N)=O)C(=O)[C@@H](N(C)C)[C@@H]3[C@@H](O)[C@@H]21` (stereo not given in full)?
Polio RdRp inh: 101; MenB inh: -12; Mtb MbtI inh: 3

How did Cc1cccc(NC(=O)c2ccccc2NC(=O)CN2CSCC2=O)c1 do in these assays?
AID504770: -2.8; Polio RdRp inh: 102; MenB inh: -32; Mtb MbtI inh: -16

What do the screens show for `O=C(O)c1ccccc1-c1ccc(-c2cc(C(=O)O)c3cc(F)ccc3n2)o1`?
AID504770: -2.7*; Polio RdRp inh: 98; MenB inh: -80; Mtb MbtI inh: 2

What do the screens show for `N#Cc1cc(-c2ccccc2C(F)(F)F)no1`?
AID504770: -2.6*; Polio RdRp inh: 100; MenB inh: -60; Mtb MbtI inh: -6

How did COc1ccc(/C=N/n2cn[nH]c2=S)cc1 do in these assays?
AID504770: 1.4; Polio RdRp inh: 105; MenB inh: -40; Mtb MbtI inh: 71*

Results for Cc1ccsc1C(=O)OC(C(=O)c1c[nH]c2ccccc12)c1ccccc1 (stereo not given) ?
AID504770: -0.5; Polio RdRp inh: 102; Mtb MbtI inh: -8

Results for NC(=O)c1oc2ccccc2c1NC(=O)Cc1cccc2ccccc12 ?
AID504770: -0.7

How did CC1=NN(c2ccccc2)C(=O)C1C(=O)O (stereo not given) do in these assays?
AID504770: 1.3; Polio RdRp inh: 102; MenB inh: -23; Mtb MbtI inh: -3

How did CCN(C(=O)Cn1c(=O)oc2cc(Cl)ccc21)c1cccc(C(F)(F)F)c1 do in these assays?
Polio RdRp inh: 82*

Results for Cc1ccc(C(=O)OC(C)CN2CCCC2)cc1 (stereo not given) ?
AID504770: -0.8; Mtb MbtI inh: -16

What do the screens show for `O=c1[nH]c2ccccc2[nH]1`?
AID504770: -0.3; Polio RdRp inh: 94; MenB inh: 8; Mtb MbtI inh: -1

Results for CCc1nn2c(=O)cc(COC(=O)c3ccc4c(c3)OCO4)nc2s1 ?
Polio RdRp inh: 104

How did COc1ccc(C)cc1CSc1nnc(-c2cccs2)n1C1CC1 do in these assays?
AID504770: 0; Polio RdRp inh: 106; MenB inh: -26; Mtb MbtI inh: 9

How did O=C(Nc1ccccc1)C(=S)N1CCOCC1 do in these assays?
AID504770: 1.2; Polio RdRp inh: 82*; MenB inh: -36

Results for C=CCN1C(=O)/C(=C/c2ccco2)C(=O)NC1=S ?
AID504770: -0.4; Polio RdRp inh: 100; MenB inh: -31; Mtb MbtI inh: 86*

Results for CCN1CSC(=S)N(CC)C1 ?
AID504770: -2.5*; Polio RdRp inh: 101; MenB inh: -17; Mtb MbtI inh: -6

Results for O=C1C=CC(=O)N1Cc1ccccc1 ?
AID504770: -2.5*; Polio RdRp inh: 103; MenB inh: -3; Mtb MbtI inh: -13

What do the screens show for `Cc1cccc(N2C(=O)CC(Sc3ncn[nH]3)C2=O)c1` (stereo not given)?
AID504770: 0.05; Polio RdRp inh: 97; MenB inh: 10; Mtb MbtI inh: 99*

What do the screens show for `CCOC(=O)[C@@H]1Nc2ccc(C(=O)O)cc2[C@@H]2C=CC[C@H]12`?
AID504770: 0.1; Polio RdRp inh: 68*; MenB inh: -15; Mtb MbtI inh: 16

How did N#CSCC(=O)N1c2ccccc2CCc2ccccc21 do in these assays?
AID504770: 0.7; Polio RdRp inh: 100; MenB inh: 33*; Mtb MbtI inh: 21

Results for O=c1c(Cl)c(Cl)cnn1-c1ccccc1 ?
AID504770: -0.35; Mtb MbtI inh: -13

How did N#CSC12CN3CN(CN(C3)C1)C2 do in these assays?
AID504770: 0.2; Polio RdRp inh: 99; MenB inh: 33*; Mtb MbtI inh: 6

What do the screens show for `CN(C)c1nc(-c2ccccc2)c(CC(=O)O)s1`?
AID504770: 0; Polio RdRp inh: 92; MenB inh: 12; Mtb MbtI inh: 15

How did COc1ccc(Cn2c(=O)[nH]c3cc(C(=O)N4CCN(c5cccc(OC)c5)CC4)ccc3c2=O)cc1 do in these assays?
Polio RdRp inh: 73*

How did CCOc1cc(S(=O)(=O)NCc2ccc(OC)cc2)c(OCC)cc1-n1cnnn1 do in these assays?
AID504770: 1.6; Polio RdRp inh: 102; MenB inh: 23; Mtb MbtI inh: 48
